Drawing on ChEMBL document CHEMBL1201862, “PubChem BioAssay data set” (2004), this text covers GI50 for 11 substances.

Hit rate of the full screen: of about 55,000 […], about 2,600 (4.7%) were called active. Rule as the data show it: active = GI50 up to about 1.1 µM and inactive = higher. These entries were drawn from the full list. Measured potencies and affinities stand elsewhere.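 Each compound was tested at five concentrations against cells in 96-well plates for 48 hours. Here, GI50 denotes the concentration required for 50% inhibition of growth.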

In the assay the test system is OVCAR-4. The assay is described as follows: NCI tumour cell line growth inhibition, 48 h.
For the substance “[Bis(aminomethyl)tetramethylenesilane]dichloropaltinum(II), CHEMBL2146205”, the GI50 turned out to be 59.8 µM.
The figure for “[Bis(aminomethyl)tetramethylenesilane]tetrachloropaltinum(IV), CHEMBL2146189” is 19 µM.
Take CISPLATIN, CHEMBL11359: the GI50 came to 1.49 µM.
On to “[Bis(aminomethyl)pentamethylenesilane]dichloropaltinum(II), CHEMBL2146202”, for which the GI50 was 5.46 µM.
The result for “cis-Bis[[(trimethylsilyl)methyl]amino]tetrachloroplatinum(IV), CHEMBL2146191” reads 5.53 µM; that for “[Bis(aminomethyl)pentamethylenesilane]tetrachloropaltinum(IV), CHEMBL2146204”, 18.6 µM.
The figure for “[Bis(aminomethyl)dimethylsilane]tetrachloroplatinum(IV), CHEMBL2146190” is 18.8 µM; for “[Bis(aminomethyl)dimethylsilane]dichloroplatinum (II), CHEMBL2146201” it is 45.8 µM.
For “[Bis(aminomethyl)ethylmethylsilane]tetrachloroplatinum(IV), CHEMBL2146192”, the GI50 was determined as 10 µM.
In turn, “mu-(1,7-nanodiamine-N,N')bis-(cis-aminedichloroplatimum (II)), CHEMBL2146215” returned a GI50 of 40.8 µM.
The result for “[Bis(aminomethyl)diethylsilane]tetrachloroplatinum(IV), CHEMBL2146203” reads 14.7 µM.
